The panel holds about 83,000 compounds, 20% with a hit somewhere; the sample as a whole holds those more often.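 Percent growth is the endpoint: 0 to 100 indicates growth inhibition (40 means 60% inhibition), 0 means no net growth, and negative values indicate cell death.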 A number with no mark means an inactive call. Active and inactive are the calls of the source. The calls were made as follows: active = growth percent below 10; inactive = the rest.
Each compound was assayed on HL-60(TB) leukemia (assay: NCI-60 one-dose screen, 48 h (100 = growth as untreated, 0 = no growth, -100 = all killed)). Details: 10 µM unless noted.
With CCCCN(CCCC)C(=O)[C@H](CC)[C@@H]1CC[C@@H](C)[C@@H]([C@H](C)[C@@H](O)[C@@H](C)C(=O)[C@H](CC)C2O[C@]3(C=CC(=O)[C@]4(CC[C@@](C)([C@H]5CC[C@](O)(CC)[C@H](C)O5)O4)O3)[C@H](C)C[C@@H]2C)O1 (some centres undefined) the growth was -1.52% (active). With FC(F)(F)c1cc(-c2nnc3n2N=C(Cl)CS3)cc(C(F)(F)F)c1 the growth was 93.2%. Compound NNc1ncnc2cccc(Cl)c12 has a growth of 99.9%. With CCN(Cc1ccccc1)c1ccc(SC#N)cc1 the growth was 20.3%. With CCn1c(Sc2nnc(Nc3ccccc3)s2)nc2c1c(=O)n(C)c(=O)n2C the growth was 113%. In the case of Cc1ccccc1NC(=O)CN(C)C, the growth is reported as 87.9%. Work on COc1cc(/C=C/C(=O)c2c(C)[n+]([O-])c3ccccc3[n+]2[O-])ccc1O yielded a growth of 102%. With CCOC(=O)c1noc2c1CCc1c-2cn(Cc2ccc(OC)cc2)c1-c1cc(OC)c(OC)c(OC)c1 the growth was -25.5% (active). With CN1CCCc2cc(/C=C3/SC(=S)N(CCc4ccc(O)cc4)C3=O)ccc21 the growth was 8.87% (active). With N#CCCc1ccc(O)cc1 the growth was 95.6%. Compound CC(Br)C(O)c1cc2c(cc1Br)OCO2 (centres undefined) has a growth of 105%. For Cc1c[nH]c(=O)n(Cc2nnc(CCC(=O)c3nc4ccccc4[nH]3)o2)c1=O, the growth was -0.434% (active). O=C1CCC23OC(C(O)c4ccccc4N12)C1C(Br)=NOC13 (centres undefined) gave a growth of 96%. COc1ccc(CNC(=O)c2c(C)n([O-])c3cc(F)c(F)cc3[n+]2=O)cc1 showed a growth of 101%.

— PubChem BioAssay (NCI)
